Screening data: PubChem BioAssay, National Center for Advancing Translational Sciences (NCATS)
ATXN2 expr inh: Primary qHTS for Inhibitors of ATXN expression | HEK-293 ATXN2-luciferase reporter, luminescence, 24 h | Potency, µM (doses to about 57 µM), without a hit: at the highest dose activity change, negative = inhibition, actives largely listed as inhibitors | 360,000 compounds, 0.72% hits | AID 1745845, 2022; note: % is set by controls: 0 for no effect and ±100 for the full control effect; nearly all actives have a fitted effect of over 55% in size
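qHTS (up to 57 uM final) was run with 24 h compound exposure of reporter cells at 37 °C. Each well was multiplexed: SteadyGlo luminescence measured ATXN2-luciferase expression after a fluorogenic Gly-Phe-AFC viability readout (25 uM final).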
TDP1 cell noCPT: qHTS for Inhibitors of human tyrosyl-DNA phosphodiesterase 1 (TDP1): qHTS in cells in absence of CPT; Potency, µM (series often up to 46.2 µM), for the others: top-dose activity change, negative = growth inhibition, actives largely listed as inhibitors; AID 686978, 2013; DT40 Tdp1-/- hTDP1 cells, no CPT, ATP luminescence, 48 h; 420,000 compounds, 15% hits; note: % is set by controls: 0 for no effect and ±100 for the full control effect; nearly all actives have a fitted effect of over 55% in size
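Stably hTDP1-transfected Tdp1-null chicken DT40 cells were treated with library compounds minus camptothecin and grown for at least 48 hr at 37 °C, after which cellular ATP was quantified by luminescence.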
TDP1 cell CPT: qHTS for Inhibitors of human tyrosyl-DNA phosphodiesterase 1 (TDP1): qHTS in cells in presence of CPT; Potency, µM (highest dose often 46.2 µM), without a hit: at the top dose activity change, negative = growth inhibition, usual class: inhibitors; 420,000 compounds, 12% hits; chicken DT40 Tdp1-/-;hTDP1 cells + 20 nM CPT, ATP luminescence, 48 h; note: % is set by controls: 0 for no effect and ±100 for the full control effect; nearly all actives have a fitted effect of over 55% in size
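Chicken DT40 Tdp1-/- cells complemented with human TDP1, 400 cells/well, exposed to compounds plus 20 nM camptothecin for at least 48 h at 37 C; viability read as ATP content by CellTiter-Glo luminescence.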
HepG2 viability: qHTS for Inhibitors of TGF-b: Cytotox Counterscreen; HepG2 CAGA-GFP viability, ATP luminescence, 18 h; Potency, µM (titrated, usually from 46.1 µM), for the others: at the highest dose activity change, negative = cytotoxicity, hits mostly cytotoxic; 410,000 compounds, 0.76% hits; AID 588856, 2011
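HepG2 CAGA-GFP cells (1000/well, DMEM with 1% FBS) received compound, then TGF-beta at 500 pg/mL final, and were incubated 18 hours at 37 degrees C. Viability was read by CellTiter-Glo luminescence. Media-only wells were set as complete cell-killing and DMSO as no toxicity.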
S2 tox: Viability Counterscreen for Primary qHTS for Inhibitors of ATXN expression; Potency, µM (series often up to 56.7 µM), usual class: cytotoxic; AID 651635, 2014; 400,000 compounds, 0.49% hits; S2 cells (HEK-293 line with an ATXN2-luciferase reporter) viability, CellTiter-Fluor protease fluorescence, 24 h; note: nearly all actives have a fitted effect of over 40% in size
TGFb inhibitor: qHTS for Inhibitors of TGF-b. HepG2 CAGA-GFP TGF-b/SMAD3 reporter, GFP fluorescence, 18 h; TGF-beta stimulated, 500 pg/mL final. Potency, µM (series often up to 46.1 µM), inactives show at the top dose activity, negative = inhibition, actives largely listed as inhibitors. 410,000 compounds, 1.2% hits. AID 588855, 2011; note: % is set by controls: 0 for no effect and ±100 for the full control effect; nearly all actives have a fitted effect of over 65% in size
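Inhibition was scored as loss of TGF-beta-induced (500 pg/mL final, 18 hours, 37 degrees C) GFP in HEPG2 cells carrying a CAGA-GFP reporter, in DMEM with 1% FBS. Well GFP was summed per cell; Activity was normalised to unstimulated and stimulated DMSO wells, then concentration-response fitting.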
The depositor's hits bear a star; i = inactive; ? = inconclusive; / = not tested or not shown; ! = not confirmed by another sample; [ ] = dose if it differs, or a comment. In the library only some 17% were active in any assay of this set; here they are far more common. Calls come from the whole dose curve; as a rule, active = well fitted curve in the direction sought with a large enough effect; inconclusive = small, poorly fitted or top-dose-only effect, or another doubt; inactive = no such curve, though single readings can be large; an effect the other way counts as inactive or inconclusive. Potency is the fitted concentration of half-maximal effect.

SMILES	ATXN2 expr inh	TDP1 cell noCPT	TDP1 cell CPT	HepG2 viability	S2 tox	TGFb inhibitor
CCc1nc(CNC(=O)c2cc(OC)c(OC)c(OC)c2)no1	3.8%	-14.6%	2.3%	8.4%	i	?
Cc1cc(OCC(=O)NCc2ccncc2)c2c3c(c(=O)oc2c1)CCCC3	-26.4%	?	?	4.9%	?	17.3%
COc1ccc(C(=O)Cn2c(NCCO)nc3ccccc32)cc1	-11.1%	?	16.4µM*	4.6%	?	-3.2%
CCCCCn1c(=O)c(C(=O)Nc2ccccc2C)c(O)c2ccccc21	42.1%	2.2%	20.6%	-3.6%	i	1.9%
CCCOC(=O)c1ccc(-[n+]2c(-c3ccccc3)cc(-c3ccccc3)cc2-c2ccccc2)cc1	-34.6%	1.16µM*	1.16µM*	-40.7%	?	?
COC(=O)C1=C(c2cccc(OCc3ccccc3)c2)C[C@@H]2CC[C@H]1N2C(=O)NCCOc1ccccc1	?	20.6µM*	?	9.6%	i	?
COc1ccc(NS(=O)(=O)c2ccc3c(c2)CCCN3C(=O)C2CCC2)cc1OC	?	3.66µM*	2.59µM*	-22.8%	?	-12.6%
Cc1ccccc1OCC(=O)N1CCN(CCc2ccccn2)CC1	6.0%	-2.1%	2.6%	-0.4%	i	-12.2%
CN(C)Cc1c[nH]c2cc([N+](=O)[O-])ccc12	0.0%	-2.9%	-2.1%	0.2%	?	6.3%
COP(N)(=O)SC (configuration not stated)	/	-3.2%	0.0%	/	/	/
O=c1c2ccccc2nc(-c2ccco2)n1-c1ccccc1	-4.6%	?	?	-29.5%	?	1.7%
C[C@H]1Cn2cnc(C(=O)Nc3ccc(CNC(=O)OC(C)(C)C)cc3)c2C(=O)N1	4.0%	13µM*	?	-4.4%	i	2.6%
COC[C@H]1OC(=O)c2coc3c2[C@@]1(C)C1=C(C3=O)[C@@H]2CCC(=O)[C@@]2(C)C[C@H]1OC(C)=O	-23.4%	1.84µM*	0.92µM*	-28.3%	i	?
Cc1ccc2c(c1)CC1(CN2C)C(=O)NC(=O)N(CCC2=CCCCC2)C1=O (configuration not stated)	4.9%	?	?	-6.5%	i	25.5%
CCCCOP(=O)(c1ccc(N(C)C)cc1)C(O)c1ccc(C(C)C)cc1 (configuration not stated)	6.5%	-17.5%	?	-40.6%	i	?
CNC(=O)Oc1ccc2c(c1)[C@]1(C)CCN(C)C1N2C (some centres not stated)	3.2%	-2.3%	-25.5%	3.1%	i	11.1%
COC(=O)C(O)(c1ccc(NC(=S)NC(=O)c2ccccc2)cc1)C(F)(F)F (configuration not stated)	1.1%	-17.3%	-17.9%	-34.0%	i	-18.6%
O=P(c1ccccc1)(c1ccccc1)N(c1ccccc1)c1ccccc1	-8.4%	4.61µM*	2.91µM*	-25.3%	i	-16.4%
COc1ccccc1N1CCN(Cc2ccc(Br)s2)CC1	-24.0%	-26.7%	?	-26.7%	i	-22.9%
CCOC(=O)C(=CNc1ccc(C(O)(C(=O)OCC)C(F)(F)F)cc1C)C(=O)OCC (configuration not stated)	-14.2%	11.6µM*	20.6µM*	-16.0%	?	-32.0%
N=C1c2ccccc2CN1NC(=O)c1ccc(Cl)cc1	11.7%	?	-18.4%	-6.3%	i	0.7%
COc1ccc(Cc2nccc3cc(OC)c(OC)cc23)cc1OC	?	5.8µM*	8.2µM*	-23.7%	i	2.2%
